Test results reported in the supplement of paper PMC10127200.

test system: OVCAR4; experiment: Euclidean distance of Cell Painting phenotypic profile (signed KS, 77 features) to DMSO centroid (dimensionless distance); 5 or 10 uM (library dependent); higher = stronger phenotypic change vs DMSO (phenoactivity); conditions: 48 h
Method in brief: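 Five cancer lines, together with a healthy fibroblast line, received library compounds for 48 h at a library-dependent 10 or 5 uM and 0.1% DMSO final. Harmony then derived 77 features from confocal 20X images (9 fields/well) of the stained cells, scoring each as a signed Kolmogorov-Smirnov statistic against same-plate vehicle wells. After plate-position correction, correlation weighting and replicate averaging at the top dose, phenoactivity was taken as each profile's Euclidean distance to the median vehicle profile.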

Question: `Nc1ccc2ncnc(NCCc3ccc(Oc4ccccc4)cc3)c2c1` was tested. Which Euclidean distance did it give?
Answer: The Euclidean distance was 0.755.

Question: `O=S1(=O)CCN(CN2CCS(=O)(=O)NC2)CN1` [Taurolidine] was tested. Which Euclidean distance did it give?
Answer: Its Euclidean distance is 1.46.

Question: `CC(C)Nc1cccnc1N1CCN(C(=O)c2cc3cc(NS(C)(=O)=O)ccc3[nH]2)CC1` [Delavirdine (mesylate)] was tested. Which Euclidean distance did it give?
Answer: Its Euclidean distance is 1.51.

Question: Which Euclidean distance does the source give for `CC(COc1ccccc1Cc1ccccc1)N1CCCCC1` (stereo unspecified) [Benproperine phosphate] here?
Answer: Its Euclidean distance is 1.42.

Question: With `CCC/C=C1\OC(=O)C2=C1CCC=C2` [Ligustilide] as the molecule, how does the Euclidean distance read?
Answer: Its Euclidean distance is 1.1.

Question: For `Cc1cnc(NC(=O)Nc2cc(Br)c(C)cc2OC[C@@H]2CNCCO2)cn1`, which Euclidean distance is on record?
Answer: Its Euclidean distance is 3.62.
